About 79,000 compounds went through this panel and 15% of them were active in at least one assay; those are over-represented in the sample as a whole. Calls of active or inactive are those of the source. Cut-off read from the data, not from the text of the source: active = growth inhibition above about 70%; inactive = the rest.

One experiment can be described thus: NCI Yeast Anticancer Drug Screen. Data for the sgs1 strain (AID 173).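 Note: 0% = growth of vehicle-only control cultures.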 As to conditions: S. cerevisiae sgs1 mutant, at 1.2 µM, hits give high values. The gist of the method:
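Growth of a yeast strain bearing a defined genetic alteration is measured after compound treatment. Inhibition is expressed relative to vehicle-only controls.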
On to `O=[N+]([O-])c1cc[n+]([O-])cc1`, for which the growth inhibition was -2% (inactive).

On to `CC1(C)CC(=O)C(/C=N/c2nc(-c3ccccc3)cs2)=C(O)C1`, for which the growth inhibition is 2% (inactive).

Turning to `Nc1nc(N)c2nc(CNc3ccc(C(=O)NC(CCC(=O)O)C(=O)O)cc3F)cnc2n1` (stereo unspecified), the growth inhibition was 24% (inactive).

Take `COC(=O)CC1(O)C(/C=C/c2ccccc2)C(C(=O)OC)C(=O)C(C(=O)OC)C1C(=O)OC` (stereo unspecified): the growth inhibition was -1% (inactive).

`CC(C)(C)c1ccc(NS(=O)(=O)c2ccc(N)cc2)cc1`: the growth inhibition is 3% (inactive).

Regarding `CCN(CC)CCNc1ccc([N+](=O)[O-])c2nc3ccccc3c(N)c12`, the growth inhibition was -4% (inactive).

As to `CCCCN(CCCC)C(=O)/C=C/c1ccccc1`, the growth inhibition was -17% (inactive).

On to `O=c1[nH]c(-c2ccccc2)nc2c1sc1nc3ccccc3n12`, for which the growth inhibition was -47% (inactive).

For the compound `O=[N+]([O-])c1ccc2c(c1)/C(=N/N=C1c3ccccc3Cc3ccccc31)c1cc([N+](=O)[O-])cc([N+](=O)[O-])c1-2`, the growth inhibition is 18% (inactive).

Turning to `CC(C)C(C)/C=C\C(C)C1CCC2C3=CC=C4CC(O)CCC4(C)C3CCC21C` (stereo unspecified), the growth inhibition is -1% (inactive).

Consider `O=C1Nc2ccc(Br)cc2C1=Nc1ccc2c(c1)OCO2`, for which the growth inhibition is -31% (inactive).

For the compound `CCCCOCn1c(=O)[nH]c(=O)c2cc(Br)ccc21`, the growth inhibition is -18% (inactive).

Turning to `Cc1ccc(S/C(=C\C(=O)O)c2ccccc2)cc1`, the growth inhibition was 4% (inactive).

On to `O=[N+]([O-])/C=C/c1cc(Cl)c(/C=C/[N+](=O)[O-])cc1Cl`, for which the growth inhibition is 22% (inactive).

Consider `Cc1cc(S(=O)(=O)Nc2nnc3cnc4ccccc4n23)c(S)cc1Cl`, for which the growth inhibition was -2% (inactive).

Consider `O=C(/C=C/c1cc(Cl)cc(Cl)c1O)c1cccc(O)c1`, for which the growth inhibition was 22% (inactive).

For `NC1CCCCC1N.Nc1c(N=Nc2ccc(-c3ccc(N=Nc4cc(S(=O)(=O)[O-])c5ccccc5c4N)cc3)cc2)cc(S(=O)(=O)[O-])c2ccccc12.[OH3+].[OH3+].[Pt+4]`, the growth inhibition was 4% (inactive).

Regarding `COC(=O)CCC(NC(=S)N/N=C(\C)c1ccccn1)C(=O)OC` (stereo unspecified), the growth inhibition was -14% (inactive).

Take `NC(=O)C(=O)NNc1ccccc1`: the growth inhibition was 3% (inactive).

On to `COc1cc(C2SCC(=O)N2c2ccc(-c3ccc(-n4c(-c5ccccc5)nc5ccccc5c4=O)cc3)cc2)ccc1O` (stereo unspecified), for which the growth inhibition is -3% (inactive).

As for `COc1ccc(/C=C/c2sc3ccccc3[n+]2CCCCI)cc1OC`, the growth inhibition was 1% (inactive).

As for `Cc1c(C(C)C)cc(OCCO)cc1C(C)C`, the growth inhibition was -1% (inactive).

For `Cc1cc(NCCCCCCCCNc2cc(C)nc3cc(N)ccc23)c2ccc(N)cc2n1`, the growth inhibition was -64% (inactive).

As to `C=C(Cl)COC(=O)Nc1cccc(Cl)c1`, the growth inhibition was 0% (inactive).

`CC(=O)OC1CC2C(C)(C)C(=O)C=C[C@]2(C)C2CCC3(C)C(=CCC3[C@H](CO)C[C@H](O)C(=O)C(C)(C)O)[C@]12C` (stereo partly specified): the growth inhibition was -34% (inactive).

For `COc1ccc(/C=C/C(=O)c2ccccc2)cc1OC`, the growth inhibition was -11% (inactive).

`COc1c(O)c(C=O)c(Br)c(C=O)c1O`: the growth inhibition was -2% (inactive).

For `O=[N+]([O-])c1cc(Cl)cnc1Br`, the growth inhibition was 14% (inactive).

Consider `Cc1ccc2c(c1)C1(SC(C)C(=O)N1c1ccc(Cl)cc1)C(=O)N2` (stereo unspecified), for which the growth inhibition was 2% (inactive).

On to `COc1cc(CSc2ccc(O)cc2)cc(O)c1O`, for which the growth inhibition is -1% (inactive).

For `Cc1ccc2c3ccc4c(c3n(C)c2c1)C(=O)C=CC4=O`, the growth inhibition was -32% (inactive).

For `O=C(Nc1ccc(Cl)cc1)Nc1nnc2nc(C(C(=O)c3cccc([N+](=O)[O-])c3Cl)c3nc4nnc(NC(=O)Nc5ccc(Cl)cc5)n4[nH]c3=O)c(=O)[nH]n12`, the growth inhibition was -1% (inactive).

As for `O=C(O)C1CC(c2ccccc2)=NN1c1ccccc1` (stereo unspecified), the growth inhibition was -29% (inactive).

Turning to `CCCCc1ccc(-n2c(C)c(COC(=O)NC)c(COC(=O)NC)c2C)cc1`, the growth inhibition was -3% (inactive).

`CCC(=O)c1cc(C(=O)C(=S)SC)cc(C(=O)C(=S)SC)c1`: the growth inhibition is 27% (inactive).

In the case of `CCn1c(O)c(C=Nc2ccccc2)s/c1=N/Nc1nc(-c2ccccc2)cs1`, the growth inhibition was -10% (inactive).

With `Cc1ccccc1N=C(NO)c1ccccc1`, the growth inhibition is 1% (inactive).

On to `Cc1nc2ccccc2nc1NNc1ccccc1`, for which the growth inhibition is 1% (inactive).

Staying with this experiment, now noted: S. cerevisiae sgs1 mutant, at 3.7 µM, hits give high values.
On to `O=[N+]([O-])c1cc[n+]([O-])cc1`, for which the growth inhibition is -3% (inactive).

Regarding `CC1(C)CC(=O)C(/C=N/c2nc(-c3ccccc3)cs2)=C(O)C1`, the growth inhibition was 5% (inactive).

For the compound `Nc1nc(N)c2nc(CNc3ccc(C(=O)NC(CCC(=O)O)C(=O)O)cc3F)cnc2n1` (stereo unspecified), the growth inhibition is 14% (inactive).

For the compound `COC(=O)CC1(O)C(/C=C/c2ccccc2)C(C(=O)OC)C(=O)C(C(=O)OC)C1C(=O)OC` (stereo unspecified), the growth inhibition is 1% (inactive).

With `CC(C)(C)c1ccc(NS(=O)(=O)c2ccc(N)cc2)cc1`, the growth inhibition is 6% (inactive).

For `CCN(CC)CCNc1ccc([N+](=O)[O-])c2nc3ccccc3c(N)c12`, the growth inhibition is 2% (inactive).

For `CCCCN(CCCC)C(=O)/C=C/c1ccccc1`, the growth inhibition was -6% (inactive).

For the compound `O=c1[nH]c(-c2ccccc2)nc2c1sc1nc3ccccc3n12`, the growth inhibition was -43% (inactive).

Take `O=[N+]([O-])c1ccc2c(c1)/C(=N/N=C1c3ccccc3Cc3ccccc31)c1cc([N+](=O)[O-])cc([N+](=O)[O-])c1-2`: the growth inhibition was 64% (inactive).

With `CC(C)C(C)/C=C\C(C)C1CCC2C3=CC=C4CC(O)CCC4(C)C3CCC21C` (stereo unspecified), the growth inhibition was -4% (inactive).

Regarding `O=C1Nc2ccc(Br)cc2C1=Nc1ccc2c(c1)OCO2`, the growth inhibition is -21% (inactive).

Regarding `CCCCOCn1c(=O)[nH]c(=O)c2cc(Br)ccc21`, the growth inhibition is -7% (inactive).

In the case of `Cc1ccc(S/C(=C\C(=O)O)c2ccccc2)cc1`, the growth inhibition was -4% (inactive).

As to `O=[N+]([O-])/C=C/c1cc(Cl)c(/C=C/[N+](=O)[O-])cc1Cl`, the growth inhibition was 16% (inactive).

Take `Cc1cc(S(=O)(=O)Nc2nnc3cnc4ccccc4n23)c(S)cc1Cl`: the growth inhibition was 1% (inactive).

For the compound `O=C(/C=C/c1cc(Cl)cc(Cl)c1O)c1cccc(O)c1`, the growth inhibition is 23% (inactive).

For `NC1CCCCC1N.Nc1c(N=Nc2ccc(-c3ccc(N=Nc4cc(S(=O)(=O)[O-])c5ccccc5c4N)cc3)cc2)cc(S(=O)(=O)[O-])c2ccccc12.[OH3+].[OH3+].[Pt+4]`, the growth inhibition was 22% (inactive).

With `COC(=O)CCC(NC(=S)N/N=C(\C)c1ccccn1)C(=O)OC` (stereo unspecified), the growth inhibition is -15% (inactive).

Regarding `NC(=O)C(=O)NNc1ccccc1`, the growth inhibition was 14% (inactive).

With `COc1cc(C2SCC(=O)N2c2ccc(-c3ccc(-n4c(-c5ccccc5)nc5ccccc5c4=O)cc3)cc2)ccc1O` (stereo unspecified), the growth inhibition is 0% (inactive).

Turning to `COc1ccc(/C=C/c2sc3ccccc3[n+]2CCCCI)cc1OC`, the growth inhibition was 4% (inactive).

As to `Cc1c(C(C)C)cc(OCCO)cc1C(C)C`, the growth inhibition was -3% (inactive).

For the compound `Cc1cc(NCCCCCCCCNc2cc(C)nc3cc(N)ccc23)c2ccc(N)cc2n1`, the growth inhibition was -72% (inactive).

With `C=C(Cl)COC(=O)Nc1cccc(Cl)c1`, the growth inhibition was 3% (inactive).

On to `CC(=O)OC1CC2C(C)(C)C(=O)C=C[C@]2(C)C2CCC3(C)C(=CCC3[C@H](CO)C[C@H](O)C(=O)C(C)(C)O)[C@]12C` (stereo partly specified), for which the growth inhibition was -5% (inactive).

Regarding `COc1ccc(/C=C/C(=O)c2ccccc2)cc1OC`, the growth inhibition is -2% (inactive).

As to `COc1c(O)c(C=O)c(Br)c(C=O)c1O`, the growth inhibition was 3% (inactive).

As to `O=[N+]([O-])c1cc(Cl)cnc1Br`, the growth inhibition was 25% (inactive).

Consider `Cc1ccc2c(c1)C1(SC(C)C(=O)N1c1ccc(Cl)cc1)C(=O)N2` (stereo unspecified), for which the growth inhibition is 7% (inactive).

Take `COc1cc(CSc2ccc(O)cc2)cc(O)c1O`: the growth inhibition is -2% (inactive).

Take `Cc1ccc2c3ccc4c(c3n(C)c2c1)C(=O)C=CC4=O`: the growth inhibition is -24% (inactive).

On to `O=C(Nc1ccc(Cl)cc1)Nc1nnc2nc(C(C(=O)c3cccc([N+](=O)[O-])c3Cl)c3nc4nnc(NC(=O)Nc5ccc(Cl)cc5)n4[nH]c3=O)c(=O)[nH]n12`, for which the growth inhibition was 0% (inactive).

As for `O=C(O)C1CC(c2ccccc2)=NN1c1ccccc1` (stereo unspecified), the growth inhibition was -34% (inactive).

Consider `CCCCc1ccc(-n2c(C)c(COC(=O)NC)c(COC(=O)NC)c2C)cc1`, for which the growth inhibition was -2% (inactive).

On to `CCC(=O)c1cc(C(=O)C(=S)SC)cc(C(=O)C(=S)SC)c1`, for which the growth inhibition is 62% (inactive).

In the case of `CCn1c(O)c(C=Nc2ccccc2)s/c1=N/Nc1nc(-c2ccccc2)cs1`, the growth inhibition was 7% (inactive).

As to `Cc1ccccc1N=C(NO)c1ccccc1`, the growth inhibition was 6% (inactive).

Regarding `Cc1nc2ccccc2nc1NNc1ccccc1`, the growth inhibition was 1% (inactive).

Source of the values: PubChem BioAssay (NCI).
